Screening results as filed in PubChem.
POLK inh = qHTS for Inhibitors of Polymerase Kappa | purified Pol kappa, fluorescent DNA synthesis assay, 10 min | Potency, µM (top dose mostly 107 µM), for inactives: at the highest dose activity, negative = inhibition, hits mostly inhibitors | DNA polymerase kappa (Homo sapiens), Q9UBT6 | hit rate 0.53% among 400,000; note: potency is the fitted concentration of half-maximal effect; % is set by controls: 0 for no effect and ±100 for the full control effect
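Here, compound and 10 nM enzyme are combined for 15 min at room temperature; adding 50 nM substrate (final) starts DNA synthesis, tracked by fluorescence at 0 and 10 min against buffer-only wells.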
POLI inh = qHTS for Inhibitors of Polymerase Iota; hit rate 1% among 390,000; Potency, µM (highest dose often 115 µM), without a hit: at the top dose activity, negative = inhibition, usual class: inhibitors; AID 588590, 2011; Pol iota fluorescent replication assay, 10 min; note: potency is the fitted concentration of half-maximal effect
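Pol iota at 10 nM preincubated 15 min with compounds at room temperature; reaction started with fluorescent substrate, 50 nM final. Fluorescence read kinetically at 0 and 10 min; buffer-only wells as negative control.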
WRN inhibitor = qHTS for Inhibitors of WRN Helicase. WRN helicase unwinding, fluorescent forked duplex, kinetic. AID 651768, 2012. Bifunctional 3'-5' exonuclease/ATP-dependent helicase WRN (Homo sapiens), Q14191. Potency, µM (highest dose often 114 µM), for the others: at the highest dose activity change, negative = inhibition, actives largely listed as inhibitors. hit rate 0.46% among 360,000; note: potency is the fitted concentration of half-maximal effect; % is set by controls: 0 for no effect and ±100 for the full control effect; nearly all actives have a fitted effect of over 55% in size
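WRN at 20 nM final preincubated with compound 15 min at room temperature; reaction started with 100 nM fluorophore/quencher forked duplex oligonucleotide and 2 mM ATP final. Unwinding followed kinetically by red fluorescence (ex 525, em 598 nm).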
Pol eta inh = qHTS for Inhibitors of Polymerase Eta; Potency, µM (highest dose often 114 µM), without a hit: at the highest dose activity change, negative = inhibition, most hits filed as inhibitors; DNA polymerase eta (Homo sapiens), Q9Y253; AID 588591, 2011; hit rate 1.2% among 390,000; recombinant Pol eta, fluorescent DNA replication assay; note: potency is the fitted concentration of half-maximal effect; % is set by controls: 0 for no effect and ±100 for the full control effect
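Pol eta at 10 nM preincubated with compounds 15 min at room temperature; reaction started with fluorescent substrate (50 nM final) and read kinetically at 0 and 10 min.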
Pol beta inh = qHTS Assay for Inhibitors of DNA Polymerase Beta | P06746 | AID 485314, 2010 | hit rate 1.3% among 340,000 | Pol beta primer extension/strand displacement, fluorescence kinetic | Potency, µM (titrated, usually from 114 µM), without a hit: top-dose activity change, negative = inhibition, usual class: inhibitors; note: potency is the fitted concentration of half-maximal effect; % is set by controls: 0 for no effect and ±100 for the full control effect
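Curves were derived by four-parameter Hill fits of normalized qHTS data. The kinetic fluorescent primer-extension read was taken at 0 and 10 min after 50 nM substrate, following a 15 min room-temperature preincubation of 10 nM enzyme with compounds.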
PI5P4Ka inh = qHTS for Inhibitors of phosphatidylinositol 5-phosphate 4-kinase (PI5P4K). max response, %. PI5P4Kalpha enzyme, ADP-Glo luminescence, 60 min; stronger effect = lower value. AID 652105, 2013. hit rate 1.2% among 330,000. Phosphatidylinositol 5-phosphate 4-kinase type-2 alpha (Homo sapiens), P48426; active = max response of -50% or lower; inconclusive = between -30% and -50%; inactive = -30% or higher; note: value at the top dose of about 77 µM; % is set by controls: 0 for no effect and ±100 for the full control effect
Target sequence (P48426 whole entry, looked up): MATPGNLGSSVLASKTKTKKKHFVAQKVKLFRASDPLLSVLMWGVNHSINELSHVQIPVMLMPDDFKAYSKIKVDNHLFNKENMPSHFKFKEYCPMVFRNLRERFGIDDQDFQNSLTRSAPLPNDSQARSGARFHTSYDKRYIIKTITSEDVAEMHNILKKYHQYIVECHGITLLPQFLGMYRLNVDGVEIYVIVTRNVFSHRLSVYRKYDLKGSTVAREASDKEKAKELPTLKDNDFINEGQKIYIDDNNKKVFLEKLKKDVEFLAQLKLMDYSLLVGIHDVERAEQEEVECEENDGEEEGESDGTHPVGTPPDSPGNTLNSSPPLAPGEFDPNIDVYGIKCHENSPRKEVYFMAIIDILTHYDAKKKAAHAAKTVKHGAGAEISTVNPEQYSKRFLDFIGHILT
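qHTS, 1536-well: enzyme/substrate mix, compound by pin tool, 5 microM ATP final; RT 60 min; ADP-Glo reagents 1 (45 min) then 2 (30 min); luminescence.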
* marks the source's active call; other numbers are inactive results; u = inconclusive; x = not tested or not shown; ! = a repeat was not active; [ ] = remark or other dose. Sampled rows, rich in hits. Any-hit rate of the full collection: about 2.8%. Unless noted, calls come from the whole dose curve; as a rule, active = well fitted curve in the direction sought with a large enough effect; inconclusive = small, poorly fitted or top-dose-only effect, or another doubt; inactive = no such curve, though single readings can be large; an effect the other way counts as inactive or inconclusive.

SMILES	POLK inh	POLI inh	WRN inhibitor	Pol eta inh	Pol beta inh	PI5P4Ka inh
CCOc1ccc2ccccc2c1/C=N/NC(=O)c1ccncc1	-11.0%	6.1%	-3.2%	-4.0%	20µM*	u
COc1ccc(/C=N/NC(=O)c2nnn(-c3nonc3N)c2-c2cccc(OC)c2)cc1	-1.1%	5.1%	-4.6%	-25.3%	11.0%	3.3
CCCCNC(=O)C[C@@H]1C[C@@]2(C(=O)OCC)CCC=C2N(CCC2=CCCCC2)C1=O	x	x	-14.0%	x	x	-0.6
Cc1cc(C)c2c(N)c3ccccc3nc2n1	-30.8%	14.1µM*	16.8%	-14.7%	25.1µM*	x
O=C(CCN1C(=O)S/C(=C\c2cccs2)C1=O)Nc1nccs1	2.9%	-12.9%	-4.3%	0.8%	3.7%	0.0
Cc1cc(C)c(O)c(CN(C)Cc2cc(Cl)cc(Cl)c2O)c1	-29.1%	69.7%	-9.7%	-14.5%	x	1.6
CCOC(=O)c1cc(-c2csc(-c3cccc(Cl)c3)n2)on1	3.2%	124.8%	-21.7%	-2.7%	11.3%	2.8
OCC1OC(Oc2cccc3ccccc23)C(O)C(O)C1O (centres undefined)	0.8%	44.8%	-1.3%[57.1 µM]	-14.7%	9.5%	-7.2
Cc1ccc(NC(=S)/C(C#N)=C2/Nc3ccccc3S2)cc1	x	x	-30.3%	39.8µM*	x	-26.6
Nc1cccc2c1C(=O)N(CC(=O)NC13CC4CC(CC(C4)C1)C3)C2=O	-2.0%	-12.2%	10.6%	-4.1%	1.2%	3.2
O=C(/C=C/c1ccc(O)c([N+](=O)[O-])c1)c1ccc2ccccc2c1	-3.6%	u	u	22.4µM*	u	u
NS(=O)(=O)c1ccc(N=Nc2c(=O)[nH]n3c(=O)c4c([nH]c23)CCCC4)cc1	-24.4%	34.9%	-21.6%	-24.6%	2.0%	-61.8*
COc1ccc(-c2nc(CCNC(=O)Cc3ccc(F)cc3)cs2)cc1	-5.2%[60.1 µM]	4.8%	x	-3.7%	-17.6%	x
CCOC(=O)SC1=N/C(=C\c2ccc(N(C)C)cc2)C(=O)S1	-13.0%	-29.0%[58.9 µM]	-19.5%	-5.9%	-18.5%	x
COc1cc(/C=N/NC(=O)c2ccncc2)ccc1OCC(=O)Nc1ccccc1	-6.3%	-19.2%	-7.4%	8.6%	-0.2%	1.8
O=C(CCNC(=O)c1ccccc1Cl)NCCC1=CCCCC1	-17.0%	31.4%	-4.7%	-13.0%	x	-5.5
CN[C@@H](CO)C(=O)NC[C@H]1O[C@@H](n2cnc3c(=O)[nH]c(N)nc32)[C@H](O)[C@@H]1O	x	x	-8.0%	x	x	-0.4
C[C@H]1CN=C(N(C)C)N1CCCC1CCCCC1	15.2%	32.2%	13.2%	-7.0%	x	2.4
O=C(N=NC(=O)c1ccco1)c1ccc2c(O)n(N3C(=O)c4ccccc4C3=O)c(O)c2c1	-14.8%	-12.7%	-11.1%	u	44.7µM*	-8.3
C/C(=N\OCc1nc2ccccc2c(=O)n1/N=C/c1cc([N+](=O)[O-])ccc1O)c1ccccc1	-6.7%	4.7%	-18.7%	u	-11.4%	-54.3*
Nc1c(Br)cc(/C=C2\C=Cc3ccccc32)cc1Br	-10.5%	33.5%	x	x	x	x
CC(=O)C1=C(O)C(=O)N(c2ccccn2)C1c1ccccc1[N+](=O)[O-] (centres undefined)	7.6%	11.4%	70.8µM*	-2.8%	1.7%	u
Cc1cccn2c(=O)c3cc(C#N)c(=NC(=O)c4ccccc4)n(Cc4ccco4)c3nc12	u	u	50.1µM*!	25.1µM*	x	-73.3*!
CCc1ccc(CNC(=O)C2CCCN(c3nnc(C)c4c(C)n(-c5ccccc5)nc34)C2)cc1 (centres undefined)	-2.1%	32.8%	1.0%	u	50.1µM*!	-4.0
COc1cccc(CNC(=O)CCCn2ncn3c(cc4occc43)c2=O)c1OC	-26.3%	52.8%	x	-6.9%	-5.1%	x
CCCOc1ccc(C2C(C(=O)c3ccco3)=C(O)C(=O)N2CCCn2ccnc2)cc1OC (centres undefined)	x	x	4.2%	-7.0%	x	3.4
C=CCc1ccccc1OCCSc1nc(-c2ccccc2F)nc2cc(=O)[nH]n12	-38.8%	u	x	u	10µM*	x
